Measured values from PubChem BioAssay AID1159580 (chemical genetic matrix, 2015).
Values joined by “and” are separate entries in the source; they are usually repeats but may differ in a detail not shown here. Identical values can stand only once. The whole screen tested about 5,500 compounds, of which about 2,000 (36%) were called active. About 18% were inconclusive and are not listed. Rule as the data show it: active = normalized growth mostly below about 0.91 (no sharp cut-off); inconclusive = no clear call, values can overlap the other calls; inactive = mostly above about 0.92. The list shows a part of the results.

Experiment: chemical genetic growth profiling, strain panel (AID 1159580);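 also: tested at 20 µM; growth read once vehicle control cultures reached saturation at 30 °C; 1 = growth at the plate median or of vehicle wells; lower values mean less growth of the strain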
Settings: S. cerevisiae deletion strains, growth OD

Measured: normalized growth

C[C@H]1CC2C([C@@H](O)C[C@@]3(C)C2CC[C@]3(O)C(=O)CO)[C@@]2(C)C=CC(=O)C=C12 (stereo partly specified)
inactive: locus YAL013W, strain DEP1, stronger effect = lower value 0.994 | locus YAL021C, strain ccr4, stronger effect = lower value 1.01 | locus YAL026C, strain drs2, stronger effect = lower value 1.02 | locus YAL030W, strain snc1, stronger effect = lower value 1 | locus YBL061C, strain skt5, stronger effect = lower value 0.991 | locus YBR009C, strain hhf1, stronger effect = lower value 1.01 | locus YBR021W, strain FUR4, stronger effect = lower value 0.972 | locus YBR023C, strain chs3, stronger effect = lower value 1.01 | locus YBR171W, strain sec66, stronger effect = lower value 0.993 | locus YBR229C, strain ROT2, stronger effect = lower value 0.993 | locus YBR231C, strain swc5, stronger effect = lower value 0.977 | locus YBR279W, strain paf1, stronger effect = lower value 1.01 | locus YCL011C, strain gbp2, stronger effect = lower value 1.03 | locus YCL016C, strain dcc1, stronger effect = lower value 1.01 | locus YCL029C, strain bik1, stronger effect = lower value 1.03 | locus YCL061C, strain MRC1, stronger effect = lower value 0.999 | locus YCL069W, strain vba3, stronger effect = lower value 0.993 | locus YCR088W, strain abp1, stronger effect = lower value 1 | locus YDL005C, strain med2, stronger effect = lower value 0.987 | locus YDL035C, strain GPR1, stronger effect = lower value 0.993 | locus YDL040C, strain nat1, stronger effect = lower value 1 | locus YDL074C, strain BRE1, stronger effect = lower value 1.02 | locus YDL101C, strain DUN1, stronger effect = lower value 1.01 | locus YDL134C, strain PPH21, stronger effect = lower value 0.996 | locus YDL185W, strain tfp1, stronger effect = lower value 1.01 | locus YDL192W, strain arf1, stronger effect = lower value 1.01 | locus YDR001C, strain nth1, stronger effect = lower value 1 | locus YDR069C, strain doa4, stronger effect = lower value 0.994 | locus YDR101C, strain arx1, stronger effect = lower value 1.02 | locus YDR137W, strain rgp1, stronger effect = lower value 0.993 | locus YDR150W, strain NUM1, stronger effect = lower value 0.988 | locus YDR159W, strain sac3, stronger effect = lower value 1.01 | locus YDR162C, strain NBP2, stronger effect = lower value 0.995 | locus YDR195W, strain ref2 0.934 | locus YDR297W, strain sur2, stronger effect = lower value 0.987 | locus YDR318W, strain mcm21, stronger effect = lower value 1.03 | locus YDR334W, strain swr1, stronger effect = lower value 0.997 | locus YDR335W, strain msn5, stronger effect = lower value 1 | locus YDR388W, stronger effect = lower value 1.02 | locus YDR392W, strain spt3, stronger effect = lower value 1.02 | locus YDR502C, strain sam2, stronger effect = lower value 1.01 | locus YEL003W, strain gim4, stronger effect = lower value 0.984 | locus YEL037C, strain rad23, stronger effect = lower value 1 | locus YEL061C, strain CIN8 (second series), stronger effect = lower value 1.01 | locus YEL061C, strain CIN8, stronger effect = lower value 0.993 | locus YER015W, strain faa2, stronger effect = lower value 1.01 | locus YER016W, strain bim1, stronger effect = lower value 1 | locus YER110C, stronger effect = lower value 1.01 | locus YER111C, strain swi4, stronger effect = lower value 1 | locus YER155C, strain BEM2 (second series), stronger effect = lower value 0.989 | locus YER155C, strain BEM2, stronger effect = lower value 0.996 | locus YER167W, strain BCK2, stronger effect = lower value 0.996 | locus YFR010W, strain ubp6, stronger effect = lower value 0.982 | locus YGL078C, strain dbp3, stronger effect = lower value 1.02 | locus YGL086W, strain mad1, stronger effect = lower value 0.999 | locus YGL167C, strain pmr1, stronger effect = lower value 0.988 | locus YGL173C, strain kem1, stronger effect = lower value 0.986 | locus YGL227W, strain vid30, stronger effect = lower value 0.992 | locus YGL240W, strain doc1, stronger effect = lower value 0.972 | locus YGL248W, strain PDE1, stronger effect = lower value 1 | locus YGL253W, strain hxk2, stronger effect = lower value 0.997 | locus YGR078C, strain PAC10, stronger effect = lower value 0.984 | locus YGR135W, strain pre9, stronger effect = lower value 1.04 | locus YGR229C, strain SMI1, stronger effect = lower value 0.986 | locus YGR252W, strain gcn5, stronger effect = lower value 0.947 | locus YHR013C, strain ard1, stronger effect = lower value 0.997 | locus YHR027C, strain rpn1, stronger effect = lower value 1 | locus YHR030C, strain SLT2, stronger effect = lower value 0.994 and 1.07 | locus YHR079C, strain IRE1 (second series), stronger effect = lower value 1.02 | locus YHR079C, strain IRE1, stronger effect = lower value 1.07 | locus YHR094C, strain hxt1, stronger effect = lower value 1.02 | locus YHR129C, strain ARP1, stronger effect = lower value 1 | locus YHR142W, strain chs7, stronger effect = lower value 0.997 | locus YHR200W, strain rpn10, stronger effect = lower value 1.01 | locus YIL066C, strain RNR3, stronger effect = lower value 1 | locus YIL073C, strain SPO22, stronger effect = lower value 1.01 | locus YIL125W, strain kgd1, stronger effect = lower value 1 | locus YIR030C, strain dcg1, stronger effect = lower value 1.02 | locus YJL092W, strain hpr5, stronger effect = lower value 0.989 | locus YJL095W, strain BCK1 (second series), stronger effect = lower value 0.997 | locus YJL095W, strain BCK1, stronger effect = lower value 1.03 | locus YJL115W, strain asf1, stronger effect = lower value 1 | locus YJL129C, strain trk1, stronger effect = lower value 0.987 | locus YJL134W, strain LCB3, stronger effect = lower value 1 | locus YJL154C, strain vps35, stronger effect = lower value 1.01 | locus YJL164C, strain tpk1, stronger effect = lower value 1.01 | locus YJL166W, strain qcr8, stronger effect = lower value 0.97 | locus YJL168C, strain set2, stronger effect = lower value 1.01 | locus YJL187C, strain SWE1 (second series), stronger effect = lower value 1.01 | locus YJR043C, strain POL32, stronger effect = lower value 1.01 | locus YJR066W, strain TOR1, stronger effect = lower value 1.02
